Results from the supplement of paper PMC6897291.
Counter-ions that a name gives are not always drawn.

Each compound was assayed on RIVA (assay: growth inhibition by drug plus 177Lu-lilotomab satetraxetan (1 - RLU/untreated control) (fraction); higher = stronger inhibition). Conditions: 100 nM; time (day): 6; 177Lu-lilotomab satetraxetan 0.5 ug/ml.
Summary of the method: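 Compound doses on the pre-printed Selleck Cambridge Cancer Compound library plates were 10/100 nM for RIVA cells and 10/1,000 nM for U-2932 cells, seeded at 3,000 cells/well. Before seeding, cells were washed after 18 h with or without a radiolabelled anti-CD37 antibody conjugate (~600 MBq/mg; 0.5 µg/ml RIVA, 1 µg/ml U-2932). Growth inhibition was derived from RealTime-Glo luminescence relative to untreated no-drug control wells. Readings were taken daily starting on day 3, each after 1 h at 37°C, and each well's RLU was divided by the mean of 48 such wells per plate and subtracted from 1.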

| Structure (SMILES) | growth inhibition by drug plus 177Lu-lilotomab satetraxetan |
| --- | --- |
| Nc1nc2[nH]cc(CCc3ccc(C(=O)N[C@@H](CCC(=O)O)C(=O)O)cc3)c2c(=O)[nH]1 [Pemetrexed] | 0.408 |
| COc1cc2nccc(Oc3ccc(NC(=O)Nc4cc(C)on4)c(Cl)c3)c2cc1OC [Tivozanib (AV-951)] | 0.526 |
| CCC(=O)N1CCN(c2ccc(-n3c(=O)ccc4cnc5ccc(-c6cnc7ccccc7c6)cc5c43)cc2C(F)(F)F)CC1 [Torin 1] | 0.531 |
| COc1cccc2c1C(=O)c1c(O)c3c(c(O)c1C2=O)C[C@@](O)(C(=O)CO)C[C@@H]3O[C@H]1C[C@H](N)[C@@H](O)[C@H](C)O1 [Epirubicin Hydrochloride] | 0.967 |
| Clc1ccc(Nc2nnc(Cc3ccncc3)c3ccccc23)cc1 [Vatalanib dihydrochloride (PTK787)] | 0.426 |
| COc1cc2nccc(Oc3ccc(NC(=O)C4(C(=O)Nc5ccc(F)cc5)CC4)cc3)c2cc1OC [XL-184 free base (Cabozantinib)] | 0.532 |
| C[C@@H](O[C@H]1OCCN(Cc2n[nH]c(=O)[nH]2)[C@H]1c1ccc(F)cc1)c1cc(C(F)(F)F)cc(C(F)(F)F)c1 [Aprepitant (MK-0869)] | 0.419 |
| COc1cc2c(cc1O)CC[C@@H]1[C@@H]2CC[C@]2(C)[C@@H](O)CC[C@@H]12 [2-Methoxyestradiol] | 0.439 |
| CNCc1ccc(-c2[nH]c3cc(F)cc4c3c2CCNC4=O)cc1 | 0.57 |
| CC[C@@]1(O)C(=O)OCc2c1cc1n(c2=O)Cc2cc3c(CN(C)C)c(O)ccc3nc2-1 [Topotecan HCl] | 0.931 |
